Activity calls are given as the source filed them.
Experiments:
[1] = small molecules captured by biotinylated probe aFSTL3 – biochemical, small-molecule microarray, fluorescence 635/667, stem cell growth factor project, primary screen (AID 1064); conditions: higher = more signal;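 also: measures binding of the biotinylated anti-FSTL3 antibody to printed compounds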
[2] = binders from COS7 lysate, DM2A8 probe, primary screen, torsin A project, cell lysate, small-molecule microarray, fluorescence 635/667 (AID 1065); conditions: higher = more signal, COS7 lysate expressing mutant human TOR1A
[3] = small molecules captured by biotinylated probe aFGF2 – biochemical, small-molecule microarray, fluorescence 635/667, stem cell growth factor project, primary screen (AID 1067); conditions: higher = more signal;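 also: measures binding of biotinylated aFGF2 protein to printed compounds on slides; z-score merges feature fluorescence and signal-to-noise across triplicate slides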
[4] = small molecules captured by biotinylated probe aFGF10 – biochemical, small-molecule microarray, fluorescence 635/667, stem cell growth factor project, primary screen (AID 1071); conditions: higher = more signal;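 also: score merges 667 nm spot intensity and signal to noise from triplicate slides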
[5] = biological target: Neurogenic locus notch homolog protein 2 (Homo sapiens) (UniProt Q04721); assay: small molecules binding Notch2 protein – biochemical, small-molecule microarray, 635 nm fluorescence, stem cell growth factors, primary screen (AID 1073); conditions: higher = more signal
[6] = biological target: Pro-neuregulin-1, membrane-bound isoform (Homo sapiens) (UniProt Q02297); assay: small molecules binding neuregulin-1 protein – biochemical, small-molecule microarray, fluorescence 635/667, psychiatric disease protein project, primary screen (AID 1075); conditions: NRG1 binding, 635 nm fluorescence, higher = more signal;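 also: score combines 667 nm spot fluorescence with signal to noise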
[7] = test system: Neuregulin-1 EGF-like domain; assay: small molecules binding NRG1 EGF domain – biochemical, small-molecule microarray, 635 nm fluorescence, primary screen (AID 1081); conditions: higher = more signal;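 also: binding of the protein to compounds printed on small-molecule microarray slides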
[8] = FRG1 expression reporter modulators in myotubes – cell-based, C2C12 myotubes, firefly/Renilla luciferase, luminescence, FRG1 inhibition for FSHD, primary screen (AID 1084); conditions: FRG1 promoter luciferase, higher = more signal, called active from +8 up or from −8 down
[9] = small molecules captured by biotinylated probe aFST – biochemical, small-molecule microarray, fluorescence 635/667, stem cell growth factor project, primary screen (AID 1086); conditions: higher = more signal;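 also: score merges 667 nm fluorescence with signal-to-noise of each printed compound spot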
[10] = binders of probe aHhip on microarray, primary screen, stem cell growth factor project, biochemical, small-molecule microarray, fluorescence 635/667 (AID 1087); conditions: higher = more signal;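 also: score merges spot fluorescence at 667nm with spot signal to noise ratio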
[11] = test system: PRMT1 (protein arginine N-methyltransferase 1); assay: small molecules binding arginine methyltransferase PRMT1 – biochemical, small-molecule microarray, 635 nm fluorescence, primary screen (AID 1088); conditions: higher = more signal;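 also: binding of Prmt1 protein to compounds spotted on small-molecule microarray slides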
[12] = growth effects on S. cerevisiae YJM789 – YJM789 clinical isolate, OD600, 24 h, basal, primary screen (AID 1089); conditions: higher = more signal, called active from +8 up or from −8 down;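 also: growth of clinical yeast isolate S. cerevisiae YJM 789 seeded 1000 cells per well; test concentration not given here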
[13] = S. pombe growth modifiers, basal conditions – strain 972, OD600, 24 h, no modulator, primary screen (AID 1090);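 also: basal condition with compound alone and no growth modifier present; test concentration not given here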; conditions: S. pombe 972 growth, higher = more signal, called active from +8 up or from −8 down
[14] = budding yeast growth modifiers under rapamycin – strain BY4716, OD600, 96 h, primary screen (AID 1091); also: test concentration not given here; conditions: S. cerevisiae BY4716 + rapamycin, higher = more signal, called active from +8 up or from −8 down
[15] = biological target: Torsin-1A-interacting protein 2 (Homo sapiens) (UniProt Q8NFQ8); assay: small molecules binding lysate-expressed LULL1 – cell lysate, human LULL1 lysate, 635/667 nm fluorescence, primary screen (AID 1092); conditions: small-molecule microarray, hLULL1 lysate binding, 635 nm fluorescence; higher = more signal;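 also: probe is lysate of COS7 cells overexpressing human LULL1; score merges per-feature 667 nm fluorescence with signal-to-noise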
[16] = optical density change of DRC41 E. coli – strain DRC41, OD650, 24 h, E. coli filamentation project, primary screen (AID 1093);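 also: MC1000 strain lacking acrAB efflux and sulA so SOS filamentation is blocked; test concentration not given here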; conditions: E. coli DRC41 growth, higher = more signal, called active from +8 up or from −8 down
[17] = probe aLefty2 binding to arrayed compounds – biochemical, biotinylated probe, 635/667 nm fluorescence, primary screen (AID 1094); conditions: small-molecule microarray, higher = more signal;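 also: score merges spot fluorescence near 667 nm with spot signal-to-noise ratio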
[18] = test system: Noggin (protein binding on small-molecule microarray); assay: small molecules binding Noggin protein – biochemical, 635/667 nm fluorescence, primary screen (AID 1095); conditions: 635 nm fluorescence, higher = more signal;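 also: score merges 667 nm feature fluorescence with signal to noise over triplicate slides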
[19] = biological target: Neurogenic locus notch homolog protein 3 (Homo sapiens) (UniProt Q9UM47); assay: small molecules binding NOTCH3 protein – biochemical, 635/667 nm fluorescence, primary screen (AID 1096); conditions: small-molecule microarray, 635 nm fluorescence, higher = more signal
[20] = probe aEGFR binding to arrayed compounds – biochemical, biotinylated probe, 635/667 nm fluorescence, primary screen (AID 1097); conditions: small-molecule microarray, higher = more signal;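 also: probe is a biotinylated anti-EGFR antibody binding compounds printed on slides; score combines fluorescence near 667 nm and signal to noise of each spot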

Chain of Neurogenic locus notch homolog protein 2 (Homo sapiens) (Q04721 whole entry, looked up, canonical isoform): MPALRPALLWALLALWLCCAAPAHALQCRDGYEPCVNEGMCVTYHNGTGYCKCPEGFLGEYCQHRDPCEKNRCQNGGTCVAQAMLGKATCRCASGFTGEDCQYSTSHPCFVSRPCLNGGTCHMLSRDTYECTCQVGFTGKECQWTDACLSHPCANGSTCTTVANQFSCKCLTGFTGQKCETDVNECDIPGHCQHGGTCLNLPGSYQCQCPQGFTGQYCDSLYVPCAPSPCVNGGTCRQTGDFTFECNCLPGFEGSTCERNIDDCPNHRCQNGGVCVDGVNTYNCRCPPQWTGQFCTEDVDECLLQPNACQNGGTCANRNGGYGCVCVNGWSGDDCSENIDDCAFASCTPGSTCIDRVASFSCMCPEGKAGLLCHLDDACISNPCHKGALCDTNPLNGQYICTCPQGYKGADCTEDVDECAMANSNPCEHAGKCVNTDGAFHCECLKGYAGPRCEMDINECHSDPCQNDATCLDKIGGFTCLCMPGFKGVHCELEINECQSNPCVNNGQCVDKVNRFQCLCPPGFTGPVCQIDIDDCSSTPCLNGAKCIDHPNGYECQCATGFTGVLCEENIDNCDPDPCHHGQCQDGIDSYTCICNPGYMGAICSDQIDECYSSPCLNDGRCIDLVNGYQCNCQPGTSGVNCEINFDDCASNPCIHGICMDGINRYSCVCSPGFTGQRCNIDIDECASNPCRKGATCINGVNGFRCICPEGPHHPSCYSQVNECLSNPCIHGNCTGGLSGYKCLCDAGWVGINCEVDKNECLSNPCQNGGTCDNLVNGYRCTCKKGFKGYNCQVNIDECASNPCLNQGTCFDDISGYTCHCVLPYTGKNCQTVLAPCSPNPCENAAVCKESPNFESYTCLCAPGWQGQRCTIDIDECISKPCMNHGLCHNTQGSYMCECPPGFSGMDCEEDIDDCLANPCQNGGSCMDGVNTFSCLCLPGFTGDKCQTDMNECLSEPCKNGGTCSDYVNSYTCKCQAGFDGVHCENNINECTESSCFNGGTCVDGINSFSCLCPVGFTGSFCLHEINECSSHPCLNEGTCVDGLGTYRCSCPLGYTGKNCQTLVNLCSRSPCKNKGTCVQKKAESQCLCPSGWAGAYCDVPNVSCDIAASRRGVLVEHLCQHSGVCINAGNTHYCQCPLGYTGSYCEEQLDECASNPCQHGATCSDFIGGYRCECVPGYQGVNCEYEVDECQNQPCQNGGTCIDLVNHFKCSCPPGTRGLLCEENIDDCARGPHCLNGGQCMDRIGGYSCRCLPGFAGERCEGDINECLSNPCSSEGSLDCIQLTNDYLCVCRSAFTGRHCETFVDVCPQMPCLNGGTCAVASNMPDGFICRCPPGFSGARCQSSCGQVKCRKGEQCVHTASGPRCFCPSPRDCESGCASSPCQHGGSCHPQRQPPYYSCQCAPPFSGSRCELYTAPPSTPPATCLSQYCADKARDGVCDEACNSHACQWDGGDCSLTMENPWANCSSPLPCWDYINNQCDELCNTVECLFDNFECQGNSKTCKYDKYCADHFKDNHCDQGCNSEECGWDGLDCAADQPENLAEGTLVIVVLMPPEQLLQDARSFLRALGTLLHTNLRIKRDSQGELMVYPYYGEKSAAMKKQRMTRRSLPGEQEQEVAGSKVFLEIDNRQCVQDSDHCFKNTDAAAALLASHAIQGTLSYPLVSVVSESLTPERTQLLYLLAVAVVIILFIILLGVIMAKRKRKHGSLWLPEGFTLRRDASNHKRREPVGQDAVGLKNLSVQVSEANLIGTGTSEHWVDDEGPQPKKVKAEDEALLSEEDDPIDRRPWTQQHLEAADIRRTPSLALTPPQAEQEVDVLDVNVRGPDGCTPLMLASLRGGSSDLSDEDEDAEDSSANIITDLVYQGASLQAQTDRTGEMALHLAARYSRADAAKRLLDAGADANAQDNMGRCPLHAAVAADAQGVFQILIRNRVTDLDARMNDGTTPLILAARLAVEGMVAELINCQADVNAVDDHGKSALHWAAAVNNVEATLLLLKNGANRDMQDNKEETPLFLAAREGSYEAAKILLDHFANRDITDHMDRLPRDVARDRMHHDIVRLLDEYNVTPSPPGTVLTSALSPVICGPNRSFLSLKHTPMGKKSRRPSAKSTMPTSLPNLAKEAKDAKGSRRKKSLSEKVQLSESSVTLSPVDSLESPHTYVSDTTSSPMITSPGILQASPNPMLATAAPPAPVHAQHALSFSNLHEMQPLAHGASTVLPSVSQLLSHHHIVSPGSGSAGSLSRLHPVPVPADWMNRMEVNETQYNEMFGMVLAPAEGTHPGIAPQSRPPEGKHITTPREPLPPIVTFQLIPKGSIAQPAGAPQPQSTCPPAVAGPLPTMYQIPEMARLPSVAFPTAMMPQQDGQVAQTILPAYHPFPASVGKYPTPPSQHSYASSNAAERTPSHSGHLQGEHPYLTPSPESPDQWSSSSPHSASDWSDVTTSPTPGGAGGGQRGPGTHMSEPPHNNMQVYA
Chain of Pro-neuregulin-1, membrane-bound isoform (Homo sapiens) (Q02297 whole entry, looked up, the tested form may be a part, canonical isoform): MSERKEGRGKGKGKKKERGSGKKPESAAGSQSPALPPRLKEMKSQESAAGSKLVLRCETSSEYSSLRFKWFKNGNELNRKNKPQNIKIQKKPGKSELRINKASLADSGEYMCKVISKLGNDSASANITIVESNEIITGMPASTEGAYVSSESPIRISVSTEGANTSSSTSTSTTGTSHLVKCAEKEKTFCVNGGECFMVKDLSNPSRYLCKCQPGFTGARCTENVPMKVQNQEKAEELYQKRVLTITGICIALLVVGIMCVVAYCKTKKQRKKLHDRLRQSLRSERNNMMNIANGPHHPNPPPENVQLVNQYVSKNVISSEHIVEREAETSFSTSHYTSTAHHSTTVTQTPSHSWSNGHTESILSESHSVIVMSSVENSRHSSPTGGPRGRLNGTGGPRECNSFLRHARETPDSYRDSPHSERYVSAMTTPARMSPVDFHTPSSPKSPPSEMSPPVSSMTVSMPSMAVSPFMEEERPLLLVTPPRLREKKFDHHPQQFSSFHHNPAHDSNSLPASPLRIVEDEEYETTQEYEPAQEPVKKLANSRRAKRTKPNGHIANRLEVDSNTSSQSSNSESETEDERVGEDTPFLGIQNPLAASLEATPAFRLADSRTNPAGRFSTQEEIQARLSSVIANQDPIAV
Chain of Torsin-1A-interacting protein 2 (Homo sapiens) (Q8NFQ8 whole entry, looked up): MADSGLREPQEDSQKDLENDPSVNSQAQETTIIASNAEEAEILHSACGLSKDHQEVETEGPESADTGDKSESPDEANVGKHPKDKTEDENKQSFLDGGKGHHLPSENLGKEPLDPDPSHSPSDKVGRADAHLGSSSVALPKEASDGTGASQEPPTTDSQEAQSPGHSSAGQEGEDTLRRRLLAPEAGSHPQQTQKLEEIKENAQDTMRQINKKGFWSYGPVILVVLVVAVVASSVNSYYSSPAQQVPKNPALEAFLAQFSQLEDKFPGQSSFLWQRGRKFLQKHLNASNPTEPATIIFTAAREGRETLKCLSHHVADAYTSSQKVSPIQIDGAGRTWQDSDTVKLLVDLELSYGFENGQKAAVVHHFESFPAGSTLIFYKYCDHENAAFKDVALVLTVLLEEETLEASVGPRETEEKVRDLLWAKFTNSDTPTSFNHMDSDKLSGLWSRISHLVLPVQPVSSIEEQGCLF

| Compound | composite z-score [1] | composite z-score [2] | composite z-score [3] | composite z-score [4] | composite z-score [5] | composite z-score [6] | composite z-score [7] | z-score [8] | composite z-score [9] | composite z-score [10] | composite z-score [11] | z-score [12] | z-score [13] | z-score [14] | composite z-score [15] | z-score [16] | composite z-score [17] | composite z-score [18] | composite z-score [19] | composite z-score [20] |
| --- | --- | --- | --- | --- | --- | --- | --- | --- | --- | --- | --- | --- | --- | --- | --- | --- | --- | --- | --- | --- |
| Cc1ccc(S[C@]2(C(=O)NC3CC3)CC(=O)N(C3Cc4ccccc4C3)[C@@H]2c2ccc(CO)cc2)cc1 | 0.631 | -0.233 | 0.11 | -0.563 | -0.363 | 1.08 | 0.836 | -2.83 (inactive) | -0.175 | -0.134 | 1.38 | -2.31 (inactive) | -0.945 (inactive) | -1.13 (inactive) | 3.08 | 2.12 (inactive) | -0.0533 | -0.878 | 0.19 | -0.221 |
| CC(C)(C)OC(=O)CC[C@@]1(C(N)=O)N=C(c2ccc(OCCCO)cc2)O[C@@H]1c1ccccc1 | 0.0075 | 1.93 | -0.0399 | 0.558 | 1.29 | 1.71 | 1.24 | 0.18 (inactive) | 1.05 | -0.134 | 1.57 | -0.145 (inactive) | -0.589 (inactive) | -0.399 (inactive) | 3.17 | -0.511 (inactive) | 0.0917 | 0.392 | 0.79 | 0.106 |
| CCCC#C[Si](O[C@H](CC)c1cn([C@H](CO)Cc2ccccc2)nn1)(C(C)C)C(C)C | -0.503 | 0.236 | -0.0856 | 0.449 | 0.769 | 0.471 | 0.988 | 0.889 (inactive) | -0.0393 | -0.0003 | 0.869 | -0.843 (inactive) | -10.7 (active) | -2.6 (inactive) | 1.48 | 0.858 (inactive) | 0.0166 | 0.681 | 0.584 | -0.0563 |
| C=CCNC(=O)[C@H]1[C@@H]2C(=O)O[C@@H](c3ccccc3)[C@@H](c3ccccc3)N2[C@@H](c2ccc(OCCO)cc2)[C@]12C(=O)Nc1ccc(C#CC3=CCCCC3)cc12 | -0.299 | 0.218 | 0.0703 | 0.498 | 1.05 | 0.688 | 1.29 | -0.254 (inactive) | 0.233 | -0.216 | 1.55 | 2.28 (inactive) | 1.46 (inactive) | 4.72 (inactive) | 2.89 | 1.53 (inactive) | -0.109 | 0.673 | 1.15 | -0.147 |
| O=C1O[C@H](c2ccccc2)[C@H](c2ccccc2)N2[C@H]1[C@@H](C(=O)Nc1nc3ccccc3s1)[C@]1(C(=O)Nc3ccc(C#CC4(O)CCCCCC4)cc31)[C@H]2c1ccc(OCCO)cc1 | -0.317 | 0.792 | -0.129 | 0.805 | 0.642 | 1.7 | 1.06 | 1.97 (inactive) | 0.395 | 0.0413 | 1.56 | 1.22 (inactive) | 1.76 (inactive) | 1.76 (inactive) | 2.2 | 0.546 (inactive) | 0.0317 | 0.986 | 1.02 | 0.0589 |
| COC(=O)[C@@]1(Cc2ccccc2)[C@H]2c3cc(C(=O)N(C)C)n(CCSCCO)c3C[C@H]2CN1C(=O)c1ccccc1 | -0.303 | 1.07 | 0.0413 | 0.689 | 1.17 | 1.28 | 1.24 | 1.27 (inactive) | 0.335 | 0.347 | -0.0249 | -0.177 (inactive) | 0.536 (inactive) | -0.694 (inactive) | 3.09 | -0.842 (inactive) | 0.172 | -0.411 | -0.0488 | 0.0239 |
| COC(=O)[C@@]1(Cc2ccc(F)cc2)[C@H]2c3cc(C(=O)N(C)C)n(CC4CC4)c3C[C@H]2CN1C(=O)c1ccccc1 | 2.43 | 1.04 | 0.833 | 1.27 | 1.58 | 1.6 | 1.26 | -0.115 (inactive) | 2.76 | 0.741 | 1.45 | 0.712 (inactive) | 0.877 (inactive) | 2.49 (inactive) | 3.57 | -0.334 (inactive) | 1.41 | 0.506 | 1.06 | 0.973 |
| CCCCN1CC=CC23O[C@@H]4/C=C\CCC(C)OC(=O)C4[C@H]2C(=O)N(CCCCCO)[C@@H]3C1=O (stereo not given in full) | 0.141 | -0.421 | -0.132 | -1.16 | -0.784 | 0.768 | 0.178 | 0.464 (inactive) | -0.526 | -0.0994 | 0.445 | -0.402 (inactive) | -0.831 (inactive) | -0.868 (inactive) | 1.72 | 0.0029 (inactive) | -0.205 | -0.976 | -0.292 | -0.227 |
| CCOC1=C2C(CN(S(=O)(=O)c3ccc(C)cc3)C2c2ccc(C)cc2)C2C(=O)N(c3ccccc3)C(=O)C2C1 (stereo not given) | -0.208 | -0.155 | -0.0074 | 0.347 | 1.25 | 0.752 | 1.03 | -0.62 (inactive) | 0.585 | -0.0618 | 0.952 | 0.218 (inactive) | 1.86 (inactive) | 0.852 (inactive) | 1.96 | 0.0696 (inactive) | -0.0515 | 0.257 | 0.875 | 0.0414 |
| Cc1ccc(S[C@]2(C(=O)NCC(C)C)CC(=O)N(Cc3cc(C(F)(F)F)cc(C(F)(F)F)c3)[C@@H]2c2ccc(CO)cc2I)cc1 | 1.61 | -0.367 | -0.113 | -0.637 | -1.1 | 1.13 | 0.102 | -0.286 (inactive) | 0.0584 | -0.216 | 0.714 | -1.79 (inactive) | -1.94 (inactive) | 0.651 (inactive) | 0.736 | -0.161 (inactive) | 0.31 | -2.5 | -0.332 | -0.0824 |
| CC1(C)[C@@H]2CC(C(O)C3C=CC4C(=O)N(c5ccccc5)C(=O)C4N3Nc3ccccc3)=C[C@H]1C2 (stereo not given in full) | 0.11 | -0.6 | 0.062 | 0.45 | 1.03 | 1.15 | 0.886 | -0.559 (inactive) | 0.889 | 0.142 | -0.0035 | -0.4 (inactive) | 0.286 (inactive) | -0.136 (inactive) | 2.58 | -0.936 (inactive) | -0.0008 | -0.161 | 0.367 | -0.0431 |
